Results reported in PubChem BioAssay.
Results with a measured potency or affinity are listed apart. Calls of active or inactive are those of the source.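 The calls were made as follows, unless noted: active = earlier screen potentiator hit that boosts the TRPC4 ion channel at some dose, with a dose response; inactive = no potentiation, no dose response, or not a prior hit.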

The molecules below were run against Short transient receptor potential channel 4 (Mus musculus) (UniProt Q9QUQ5) (assay: potentiation of DAMGO-evoked TRPC4 calcium signal – cell-based, HEK293 TRPC4/mu-opioid, Fluo-4 calcium, EC20 DAMGO, dose response (AID 434941;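 also: calcium entry triggered by an EC20 dose of DAMGO at the co-expressed mu-opioid receptor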)). Conditions: HEK293 TRPC4/mu-opioid cells, Fluo-4 calcium fluorescence; series mostly up to 20 µM.
Short transient receptor potential channel 4 (Mus musculus), sequence (Q9QUQ5 whole entry, looked up): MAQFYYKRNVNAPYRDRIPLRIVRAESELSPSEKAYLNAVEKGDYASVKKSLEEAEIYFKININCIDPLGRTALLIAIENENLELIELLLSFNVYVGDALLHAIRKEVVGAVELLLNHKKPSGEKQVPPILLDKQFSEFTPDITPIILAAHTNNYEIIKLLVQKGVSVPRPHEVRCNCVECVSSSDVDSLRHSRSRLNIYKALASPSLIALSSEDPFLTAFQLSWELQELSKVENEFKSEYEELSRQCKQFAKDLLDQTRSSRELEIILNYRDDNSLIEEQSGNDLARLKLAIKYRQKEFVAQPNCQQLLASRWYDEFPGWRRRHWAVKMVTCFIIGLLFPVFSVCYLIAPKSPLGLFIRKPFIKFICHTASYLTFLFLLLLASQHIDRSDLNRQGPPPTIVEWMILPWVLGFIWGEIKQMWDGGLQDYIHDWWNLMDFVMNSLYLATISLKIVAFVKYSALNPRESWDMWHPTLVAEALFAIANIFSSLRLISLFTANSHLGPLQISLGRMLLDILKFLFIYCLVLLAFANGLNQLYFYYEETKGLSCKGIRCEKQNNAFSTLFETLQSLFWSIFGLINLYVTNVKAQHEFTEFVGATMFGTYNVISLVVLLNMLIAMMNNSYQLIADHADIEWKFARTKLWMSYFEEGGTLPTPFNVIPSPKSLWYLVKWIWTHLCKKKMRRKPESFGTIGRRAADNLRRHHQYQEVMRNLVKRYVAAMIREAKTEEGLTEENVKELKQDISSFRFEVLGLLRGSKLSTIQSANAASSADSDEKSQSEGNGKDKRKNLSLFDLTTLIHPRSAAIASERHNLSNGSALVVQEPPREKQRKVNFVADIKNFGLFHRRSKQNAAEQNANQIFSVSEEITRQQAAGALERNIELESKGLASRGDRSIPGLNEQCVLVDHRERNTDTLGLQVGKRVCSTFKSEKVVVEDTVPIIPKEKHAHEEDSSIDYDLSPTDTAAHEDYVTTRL

outcome, inactive:
Fc1ccc(-c2nnc(CN3CCN(c4ncc(C(F)(F)F)cc4Cl)CC3)o2)cc1, CCN1CCN(c2ccc(S(=O)(=O)N3CCCCC3)cc2NC(=O)COc2ccccc2)CC1, CC1CC(C)CN(CCCNC(=O)c2nn(C)c3c2CS(=O)(=O)c2ccccc2-3)C1 (stereo not drawn), Cc1ccc(/C=N\NC(=O)C2COc3cc4ccccc4cc3O2)o1 (stereo not drawn), Cc1cccc(C)c1OCC(O)CN (stereo not drawn), CCn1cc(CN2CCCC(C(=O)Nc3ccc(-c4nc5ccccc5[nH]4)cc3)C2)c(C)n1 (stereo not drawn), CC(C)(C)c1cc(Cl)ccc1OCCn1ccnc1, CC(C)c1ccc(NC(=S)N(C)CCc2ccccn2)cc1, CCCC(=O)NC(C)C(c1cccs1)N1CCN(c2ccccc2)CC1 (stereo not drawn), Cc1ccc2oc(=O)c3cnn(CC(=O)NC4CCN(Cc5ccccc5)CC4)c3c2c1, O=C(CCc1ccccc1)NNC(=S)NC(=O)c1ccc(Cl)cc1, C=CCn1c(CCNC(=O)c2ccco2)nc2ccccc21, Cc1sc2nc(CSc3ccccc3)nc(NCCN(C)C)c2c1C, O=C(CNS(=O)(=O)c1ccc2ccccc2c1)NCCc1ccccn1, COc1ccc(-c2cc(C#N)nc(N3CCNCC3)n2)cc1, Cc1ccc(C)c(OCCCCn2ccnc2)c1, CCCN(CCC)CCNC(=S)Nc1ccc2nc3n(c(=O)c2c1)CCCCC3, Cc1cccc(NC(=S)NCC(c2cccnc2)N(C)C)c1 (stereo not drawn), COc1ccc(/C=C/CN2CCCC(C(=O)c3ccc(OC)c(F)c3)C2)cc1 (stereo not drawn), Cc1sc2ncnc(NC3CCN(Cc4ccccc4)CC3)c2c1C, CCCCN(CC)CCNC(=O)c1cc2c(C)nc3ccccc3c2o1, O=C(NCCc1ccccn1)c1ccc(OC2CCN(CCc3ccccc3)CC2)cc1, Cc1ccccc1NC(=S)NCCc1ccccn1, NCCCn1c(C(=O)c2cc(Cl)c(N)c(Cl)c2)c2ccccc2[n+]1[O-], COc1ccc(-c2nn(-c3ccccc3)cc2CNCc2cccnc2)c(F)c1, Cc1onc(-c2ccccc2)c1C(=O)NC(=S)NNC(=O)c1ccco1, COc1ccc(C(CNC(=O)c2ccc(S(=O)(=O)N(C)C)cc2)N(C)C)cc1 (stereo not drawn), CCN1C(=O)c2cccc3c(S(=O)(=O)Nc4ccccc4OC)ccc1c23, CCOC(=O)C1CCCN(C(c2ccccn2)c2c(C)[nH]c3ccccc23)C1 (stereo not drawn), COC(=O)c1ccccc1N=Nc1c(N)[nH][nH]c1=O, COc1ccc(C(CNCC(=O)Nc2ccccc2F)N(C)C)cc1 (stereo not drawn), CCOC(=O)C1(CCOc2ccccc2)CCN(Cc2cnc(C)s2)CC1, O=C(c1sc2ccccc2c1Cl)N(Cc1ccco1)C1CCS(=O)(=O)C1 (stereo not drawn), CCCCN(C)CCCNC(=O)CN1N=C(c2ccc(Cl)cc2)CCC1=O, CN(C)CCCN(C(=O)c1ccc(C(=O)c2ccccc2)cc1)c1nc2ccc(F)cc2s1, CN(CCc1nc2ccc(Cl)cc2[nH]1)Cc1nc(CC2CC2)no1, Fc1ccc(C(c2nnnn2Cc2cccs2)N2CCN(C3CCCCC3)CC2)cc1 (stereo not drawn), COc1ccc(C2Nc3ccccc3C(=O)N2Cc2ccco2)cc1COc1ccc(NC(C)=O)cc1 (stereo not drawn), O=C(NCCCN1CCN(CCCNC(=O)c2ccc3c(c2)OCO3)CC1)c1ccc2c(c1)OCO2

What follows are molecules tested against Short transient receptor potential channel 4 (Mus musculus) (UniProt Q9QUQ5) (assay: block of DAMGO-driven TRPC4 calcium entry – cell-based, HEK293 TRPC4/mu-opioid, Fluo-4 calcium, dose response (AID 434942;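 active = primary screen inhibitor hit that blocks the TRPC4 channel at some tested dose, yielding a dose curve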)). Conditions: HEK293 TRPC4/mu-opioid cells, DAMGO-evoked Fluo-4 calcium ratio; series mostly up to 20 µM.

outcome, inactive:
Fc1ccc(-c2nnc(CN3CCN(c4ncc(C(F)(F)F)cc4Cl)CC3)o2)cc1, CCN1CCN(c2ccc(S(=O)(=O)N3CCCCC3)cc2NC(=O)COc2ccccc2)CC1, CC1CC(C)CN(CCCNC(=O)c2nn(C)c3c2CS(=O)(=O)c2ccccc2-3)C1 (stereo not drawn), Cc1ccc(/C=N\NC(=O)C2COc3cc4ccccc4cc3O2)o1 (stereo not drawn), Cc1cccc(C)c1OCC(O)CN (stereo not drawn), CCn1cc(CN2CCCC(C(=O)Nc3ccc(-c4nc5ccccc5[nH]4)cc3)C2)c(C)n1 (stereo not drawn), CC(C)(C)c1cc(Cl)ccc1OCCn1ccnc1, CC(C)c1ccc(NC(=S)N(C)CCc2ccccn2)cc1, CCCC(=O)NC(C)C(c1cccs1)N1CCN(c2ccccc2)CC1 (stereo not drawn), Cc1ccc2oc(=O)c3cnn(CC(=O)NC4CCN(Cc5ccccc5)CC4)c3c2c1, O=C(CCc1ccccc1)NNC(=S)NC(=O)c1ccc(Cl)cc1, C=CCn1c(CCNC(=O)c2ccco2)nc2ccccc21, Cc1sc2nc(CSc3ccccc3)nc(NCCN(C)C)c2c1C, O=C(CNS(=O)(=O)c1ccc2ccccc2c1)NCCc1ccccn1, COc1ccc(-c2cc(C#N)nc(N3CCNCC3)n2)cc1, Cc1ccc(C)c(OCCCCn2ccnc2)c1, CCCN(CCC)CCNC(=S)Nc1ccc2nc3n(c(=O)c2c1)CCCCC3, Cc1cccc(NC(=S)NCC(c2cccnc2)N(C)C)c1 (stereo not drawn), COc1ccc(/C=C/CN2CCCC(C(=O)c3ccc(OC)c(F)c3)C2)cc1 (stereo not drawn), Cc1sc2ncnc(NC3CCN(Cc4ccccc4)CC3)c2c1C, CCCCN(CC)CCNC(=O)c1cc2c(C)nc3ccccc3c2o1, O=C(NCCc1ccccn1)c1ccc(OC2CCN(CCc3ccccc3)CC2)cc1, Cc1ccccc1NC(=S)NCCc1ccccn1, NCCCn1c(C(=O)c2cc(Cl)c(N)c(Cl)c2)c2ccccc2[n+]1[O-], COc1ccc(-c2nn(-c3ccccc3)cc2CNCc2cccnc2)c(F)c1, Cc1onc(-c2ccccc2)c1C(=O)NC(=S)NNC(=O)c1ccco1, COc1ccc(C(CNC(=O)c2ccc(S(=O)(=O)N(C)C)cc2)N(C)C)cc1 (stereo not drawn), CCN1C(=O)c2cccc3c(S(=O)(=O)Nc4ccccc4OC)ccc1c23, CCOC(=O)C1CCCN(C(c2ccccn2)c2c(C)[nH]c3ccccc23)C1 (stereo not drawn), COC(=O)c1ccccc1N=Nc1c(N)[nH][nH]c1=O, COc1ccc(C(CNCC(=O)Nc2ccccc2F)N(C)C)cc1 (stereo not drawn), CCOC(=O)C1(CCOc2ccccc2)CCN(Cc2cnc(C)s2)CC1, O=C(c1sc2ccccc2c1Cl)N(Cc1ccco1)C1CCS(=O)(=O)C1 (stereo not drawn), CCCCN(C)CCCNC(=O)CN1N=C(c2ccc(Cl)cc2)CCC1=O, CN(C)CCCN(C(=O)c1ccc(C(=O)c2ccccc2)cc1)c1nc2ccc(F)cc2s1, CN(CCc1nc2ccc(Cl)cc2[nH]1)Cc1nc(CC2CC2)no1, Fc1ccc(C(c2nnnn2Cc2cccs2)N2CCN(C3CCCCC3)CC2)cc1 (stereo not drawn), COc1ccc(C2Nc3ccccc3C(=O)N2Cc2ccco2)cc1COc1ccc(NC(C)=O)cc1 (stereo not drawn), O=C(NCCCN1CCN(CCCNC(=O)c2ccc3c(c2)OCO3)CC1)c1ccc2c(c1)OCO2
